Drawing on PubChem BioAssay (Tox21), this text covers Potency and outcome for 14 compounds.

Test [1] can be described thus: qHTS assay to identify small molecule antagonists of the glucocorticoid receptor (GR) signaling pathway - cell viability counter screen (AID 720693). Note: nearly all actives have a fitted effect of over 55% in size. On the technique in general: In qHTS, concentration-response curves come from the screen itself.
The nature of test [2]: qHTS assay for identifying genotoxic compounds that show differential cytotoxicity against isogenic chicken DT40 cell lines with known DNA damage response pathways - Rad54/Ku70 mutant cell line (AID 743015). Note: nearly all actives have a fitted effect of over 60% in size. Note: potency is the fitted concentration of half-maximal effect.
Test [3] in a line: qHTS assay to identify small molecule antagonists of the androgen receptor (AR) signaling pathway - cell viability counter screen (AID 743033; note: nearly all actives have a fitted effect of over 45% in size).
A short description of test [4]: qHTS assay to identify small molecule antagonists of the androgen receptor (AR) signaling pathway using the MDA cell line - cell viability counter screen (AID 743041; note: nearly all actives have a fitted effect of over 45% in size). The procedure, abridged: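 Cytotoxicity counter screen: MDA-kb2 AR-luc cells, compound + R1881, 16 h, 37C, 0% CO2; CellTiter-Fluor added at 15.5 h, fluorescence read after 30 min.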
Test [5] has as its system thyroid hormone receptor (rat, GH3 cells). Briefly: qHTS assay to identify small molecule agonists of the thyroid receptor (TR) signaling pathway (AID 743066; calls by dose curve).
The nature of test [6]: qHTS assay to identify small molecule antagonists of the estrogen receptor alpha (ER-alpha) signaling pathway - cell viability counter screen (AID 743074; calls by dose curve;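 note: HEK293 cells carrying ER-alpha-UAS-bla reporter stimulated with 17beta-estradiol; nearly all actives have a fitted effect of over 45% in size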).
Test [7] addresses Estrogen receptor (Homo sapiens) (UniProt P03372). Nature of the test: qHTS assay to identify small molecule agonists of the estrogen receptor alpha (ER-alpha) signaling pathway using the BG1 cell line (AID 743079). Note: nearly all actives have a fitted effect of over 20% in size. Note: potency is the fitted concentration of half-maximal effect.
Test [8] is described as follows: qHTS assay to identify small molecule antagonists of the estrogen receptor alpha (ER-alpha) signaling pathway using the BG1 cell line (AID 743080; calls by dose curve;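 note: BG1 cells stimulated with 17beta-estradiol alongside compound; series mostly up to about 70 µM; nearly all actives have a fitted effect of over 25% in size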). The procedure, abridged: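 Readout is ONE-Glo luminescence, taken 30 min at room temperature after reagent addition, preceded by a CellTiter-Fluor viability read; BG1-Luc-4E2 cells had received compound and 17beta-estradiol for 21.5 h at 37 C.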

Test [9] in a line: qHTS assay to identify small molecule antagonists of the estrogen receptor alpha (ER-alpha) signaling pathway using the BG1 cell line - cell viability counter screen (AID 743081).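 Note: compound given together with 17beta-estradiol as the ER stimulus; series mostly up to about 70 µM; nearly all actives have a fitted effect of over 45% in size.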
Test [10] is described as follows: qHTS assay for identifying genotoxic compounds that show differential cytotoxicity against isogenic chicken DT40 cell lines with known DNA damage response pathways - wild type cell line (AID 743012). Note: nearly all actives have a fitted effect of over 60% in size. The procedure, abridged:
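CellTiter-Glo luminescence readout of viability in wild type DT40 cells after 40 h compound exposure at 37 C/5% CO2; 300 cells/well; reagent incubated 30 min at room temperature before reading.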

Test [11] is described as follows: qHTS assay to identify small molecule antagonists of the thyroid receptor (TR) signaling pathway (AID 743065). Note: nearly all actives have a fitted effect of over 55% in size. Note: potency is the fitted concentration of half-maximal effect. The procedure, abridged:
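GH3.TRE-Luc rat pituitary cells (two TREs driving luciferase) were dosed with compound, then stimulated with 1 nM T3 (final) for 23.5 h at 37 C. ONE-Glo luminescence was the read-out, with CellTiter-Fluor fluorescence as the cytotoxicity counter-screen.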

In test [12] the target is Estrogen receptor (Homo sapiens) (UniProt P03372). Briefly: qHTS assay to identify small molecule antagonists of the estrogen receptor alpha (ER-alpha) signaling pathway (AID 743069; active = well fitted curve in the direction sought with a large enough effect in the signal ratio in the repeat runs, not every such curve was filed as active; the % refers to the signal ratio). In a few lines: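 Beta-lactamase FRET fluorescence is read after 2 hr at room temperature with LiveBLAzer B/G substrate. Before that, ER-alpha-bla HEK293 cells sit 4 hr after plating, then receive compound plus 17beta-estradiol and incubate 18 hr at 37C.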
Sequence of Estrogen receptor (Homo sapiens) (P03372 whole entry, looked up): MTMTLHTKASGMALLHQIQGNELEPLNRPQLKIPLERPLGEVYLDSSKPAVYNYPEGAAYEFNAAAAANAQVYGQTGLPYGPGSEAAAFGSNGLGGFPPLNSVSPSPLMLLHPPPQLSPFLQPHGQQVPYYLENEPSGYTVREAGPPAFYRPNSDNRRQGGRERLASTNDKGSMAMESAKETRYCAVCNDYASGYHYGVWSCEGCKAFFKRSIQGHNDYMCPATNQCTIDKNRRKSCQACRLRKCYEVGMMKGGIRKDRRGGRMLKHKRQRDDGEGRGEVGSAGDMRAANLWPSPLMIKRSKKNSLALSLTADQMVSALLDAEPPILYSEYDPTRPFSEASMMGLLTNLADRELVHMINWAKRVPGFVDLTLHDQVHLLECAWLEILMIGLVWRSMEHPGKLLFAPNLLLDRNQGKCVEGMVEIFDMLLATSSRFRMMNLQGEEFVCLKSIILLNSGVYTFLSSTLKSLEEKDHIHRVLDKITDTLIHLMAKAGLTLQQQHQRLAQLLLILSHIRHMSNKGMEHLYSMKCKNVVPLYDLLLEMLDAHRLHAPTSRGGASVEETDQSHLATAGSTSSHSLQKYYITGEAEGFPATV

Test [13] shares this target. Briefly: qHTS assay to identify small molecule agonists of the estrogen receptor alpha (ER-alpha) signaling pathway (AID 743075; calls by dose curve;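 note: HEK293 GripTite cells with ER-alpha and UAS-driven beta-lactamase reporter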).
A further test concerns the target Aromatase (Homo sapiens) (UniProt P11511). Briefly: qHTS assay to identify aromatase inhibitors (AID 743083). Note: series mostly up to about 70 µM; nearly all actives have a fitted effect of over 55% in size.
Test [14] deals with Androgen receptor (Homo sapiens) (UniProt P10275). Briefly: qHTS assay to identify small molecule antagonists of the androgen receptor (AR) signaling pathway (AID 743035; active = well fitted inhibition curve with a large enough effect in the signal ratio in the repeat runs, not every such curve was filed as active; the % refers to the signal ratio; note: potency is the fitted concentration of half-maximal effect). In a few lines: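 AR-bla HEK293 reporter cells; 4 h settle at 37C/5% CO2; compound + R1881 agonist, 16 h at 37C; LiveBLAzer B/G FRET substrate 2 h RT; fluorescence intensity read. qHTS format.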
Sequence of Androgen receptor (Homo sapiens) (P10275 whole entry, looked up): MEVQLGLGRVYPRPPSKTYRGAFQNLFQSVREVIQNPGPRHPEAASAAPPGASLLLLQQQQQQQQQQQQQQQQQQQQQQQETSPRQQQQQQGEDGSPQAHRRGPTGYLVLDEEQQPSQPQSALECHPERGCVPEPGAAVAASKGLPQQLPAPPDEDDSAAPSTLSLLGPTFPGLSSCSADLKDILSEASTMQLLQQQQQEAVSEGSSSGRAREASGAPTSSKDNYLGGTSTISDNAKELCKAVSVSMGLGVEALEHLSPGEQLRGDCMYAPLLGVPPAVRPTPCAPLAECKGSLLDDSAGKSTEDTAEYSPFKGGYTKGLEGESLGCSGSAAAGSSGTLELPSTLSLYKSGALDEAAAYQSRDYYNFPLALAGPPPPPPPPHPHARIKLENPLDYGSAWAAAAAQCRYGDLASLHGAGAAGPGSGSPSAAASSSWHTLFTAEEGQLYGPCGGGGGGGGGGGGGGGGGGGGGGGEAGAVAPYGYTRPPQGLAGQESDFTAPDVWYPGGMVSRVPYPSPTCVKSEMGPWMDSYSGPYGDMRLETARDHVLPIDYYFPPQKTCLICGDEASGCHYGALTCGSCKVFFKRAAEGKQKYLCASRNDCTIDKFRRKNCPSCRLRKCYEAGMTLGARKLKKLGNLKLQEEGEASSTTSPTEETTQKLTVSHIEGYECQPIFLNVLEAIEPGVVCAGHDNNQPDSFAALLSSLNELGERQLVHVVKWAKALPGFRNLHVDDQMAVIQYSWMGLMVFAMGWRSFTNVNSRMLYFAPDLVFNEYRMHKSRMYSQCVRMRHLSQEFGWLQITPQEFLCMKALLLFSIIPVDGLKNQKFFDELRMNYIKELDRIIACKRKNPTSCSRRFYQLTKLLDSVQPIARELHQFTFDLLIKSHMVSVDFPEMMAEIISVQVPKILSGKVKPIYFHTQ
Test [15] shares this target. Nature of the test: qHTS assay to identify small molecule agonists of the androgen receptor (AR) signaling pathway (AID 743036; active = well fitted activation curve with a large enough effect in the signal ratio in the repeat runs, with a control signal flat, not every such curve was filed as active; the % refers to the signal ratio). The procedure, abridged: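 Screening used 2,000 AR-bla HEK293 cells per well, treated 16 h at 37C with test compounds in DMSO alongside positive and DMSO-only controls; beta-lactamase activity was then read by LiveBLAzer B/G FRET fluorescence after 2 h at room temperature.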

Test [16] shares this target. Nature of the test: qHTS assay to identify small molecule antagonists of the androgen receptor (AR) signaling pathway using the MDA cell line (AID 743042; note: nearly all actives have a fitted effect of over 55% in size). In a few lines:
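MDA-kb2 breast carcinoma cells carrying MMTV-luciferase (AR/GR responsive) were co-treated with compounds and the agonist R1881 for 16 h at 37C. Inhibition read as ONE-Glo luminescence; CellTiter-Fluor fluorescence measured in parallel for cytotoxicity.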

Test [17] in a line: qHTS assay for identifying genotoxic compounds that show differential cytotoxicity against isogenic chicken DT40 cell lines with known DNA damage response pathways - Rev3 mutant cell line (AID 743014). Note: nearly all actives have a fitted effect of over 55% in size. Note: potency is the fitted concentration of half-maximal effect.
Test [18] concerns the target Androgen receptor (Homo sapiens) (UniProt P10275). Briefly: qHTS assay to identify small molecule agonists of the androgen receptor (AR) signaling pathway using the MDA cell line (AID 743040; note: nearly all actives have a fitted effect of over 20% in size). The procedure, abridged:
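Luciferase read-out, ONE-Glo, 30 min RT. Cells: MDA-kb2 AR-luc, MMTV promoter with AR and GR response elements. Compound exposure 16 h, 37C, 0% CO2, after 5 h pre-incubation. qHTS agonist mode.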

A short description of test [19]: qHTS assay to identify small molecule antagonists of the thyroid receptor (TR) signaling pathway - cell viability counter screen (AID 743064). Note: nearly all actives have a fitted effect of over 50% in size. Note: potency is the fitted concentration of half-maximal effect. The procedure, abridged:
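Viability of T3-stimulated (1 nM final) GH3.TRE-Luc cells is measured by CellTiter-Fluor fluorescence after 23.5 h compound exposure at 37 °C plus 30 min reagent incubation.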

Results filed as inconclusive are left out. Calls of active or inactive are those of the source. Unless noted, calls come from the whole dose curve; as a rule, active = well fitted curve in the direction sought with a large enough effect in the repeat runs; inconclusive = weak or mixed curves; inactive = no such curve, though single readings can be large; an effect the other way counts as inactive or inconclusive.

Sequence of Aromatase (Homo sapiens) (P11511 whole entry, looked up): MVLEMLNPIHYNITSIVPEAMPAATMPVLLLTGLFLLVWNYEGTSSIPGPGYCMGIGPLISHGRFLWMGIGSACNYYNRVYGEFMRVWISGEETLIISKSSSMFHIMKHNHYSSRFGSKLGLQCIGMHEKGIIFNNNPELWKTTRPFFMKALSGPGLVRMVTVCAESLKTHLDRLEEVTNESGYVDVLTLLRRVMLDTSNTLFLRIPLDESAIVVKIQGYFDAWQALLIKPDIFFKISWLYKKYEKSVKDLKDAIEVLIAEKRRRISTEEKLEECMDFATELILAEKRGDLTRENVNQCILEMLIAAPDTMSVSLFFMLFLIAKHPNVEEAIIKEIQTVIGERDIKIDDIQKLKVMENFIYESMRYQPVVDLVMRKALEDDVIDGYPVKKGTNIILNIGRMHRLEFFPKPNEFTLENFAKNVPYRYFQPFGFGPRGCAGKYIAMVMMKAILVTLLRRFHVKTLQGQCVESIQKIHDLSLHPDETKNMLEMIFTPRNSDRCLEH

Take `C=CC(=O)OCCCCO`: the Potency entry in test [1], in test [3], in test [4], in test [5], in test [6] and in test [7] was “inactive” in each case. The Potency entry in test [8] and in test [9] was “inactive” throughout. Moreover, in [2], the Potency was 61.1 µM (active).
As to `CCOP(=S)(Oc1ccc([N+](=O)[O-])cc1)c1ccccc1` (stereo not given), the Potency entry in [1], in test [10], in test [3], in test [4], in test [11] and in test [5] was “inactive” each time. Moreover, the Potency entry (in [12]; in [6]; in [13]; in [8]; in test [9]; with Aromatase (Homo sapiens)) was “inactive” throughout. Further, the Potency in test [7] was 27.3 µM (active).
Take `CCCCCC[N+](=O)[O-]`: the Potency result in [1], in test [3], in test [14], in test [16], in test [11] and in [5] was “inactive” each time. The Potency result (in [6]; in test [9]; with Aromatase (Homo sapiens)) was “inactive” each time. Further, the compound was classed as inactive in test [15].
Take `O=C1C(Cl)C(CCl)CN1c1cccc(C(F)(F)F)c1` (stereo not given): the Potency result in test [1], in [17], in [2], in [3], in test [18] and in test [4] was “inactive” in each case. Besides, the Potency entry in [16], in [19], in test [11], in test [5], in test [6] and in test [9] was “inactive” each time. For the same compound, the Potency result in the test with Aromatase (Homo sapiens) is “inactive”. Also, the Potency in [14] is 24.5 µM (active). Moreover, the compound was called inactive in [15].
`CCOC(=O)COc1cc(-c2nn(C)c(OC(F)F)c2Cl)c(F)cc1Cl`: the Potency entry in test [1], in [17], in [3], in [18], in test [16] and in test [19] was “inactive” throughout. Moreover, the Potency result (in [11]; in [5]; in test [6]; in the test with Aromatase (Homo sapiens)) was “inactive” each time.
With `CCCCNP(N)(N)=S`, the Potency result in [1], in test [17], in [2], in [3], in [19] and in [11] was “inactive” in each case. In addition, the Potency entry in test [5], in [12], in test [6], in test [13], in test [8] and in test [9] was “inactive” throughout. The Potency entry in the test with Aromatase (Homo sapiens) is “inactive”.
Regarding `Cc1c(F)c(F)c(COC(=O)C2C(/C=C(\Cl)C(F)(F)F)C2(C)C)c(F)c1F` (stereo not given), the Potency entry in test [1], in [17], in test [3], in [19], in test [5] and in test [12] was “inactive” each time. For the same compound, the Potency result (in [6]; in test [13]; in [7]; in test [8]; in test [9]; with Aromatase (Homo sapiens)) was “inactive” each time.
Turning to `CCOS(C)(=O)=O`, the Potency entry in test [1], in test [10], in test [3], in [4], in test [19] and in [11] was “inactive” each time. Besides, the Potency result (in [5]; in test [6]; in [9]; with Aromatase (Homo sapiens)) was “inactive” throughout.
For the compound `CC(C)O.CC(C)O.OCCN(CCO)CCO.OCCN(CCO)CCO.[Ti]`, the Potency entry in [1], in test [17], in [3], in test [4], in [19] and in test [11] was “inactive” throughout. Further, the Potency entry in test [5], in test [6] and in test [9] was “inactive” throughout.
Consider `Cc1ccccc1CCl`, for which the Potency result in test [1], in test [10], in [3], in test [19], in [11] and in test [5] was “inactive” each time. The Potency entry (in test [6]; in test [9]; in the test with Aromatase (Homo sapiens)) was “inactive” in each case.
Regarding `O=C(O)c1ccccc1C(=O)Nc1cccc2ccccc12`, the Potency entry in test [1], in [3], in test [4], in [19], in test [11] and in test [5] was “inactive” in each case. The Potency entry (in test [6]; in test [9]; in the test with Aromatase (Homo sapiens)) was “inactive” in each case. Further, the Potency in test [17] was 54.5 µM (active).
Consider `OCCCBr`, for which the Potency result in [1], in test [17], in test [3], in test [5], in [12] and in test [13] was “inactive” in each case. Also, the Potency result (in test [7]; in test [8]; with Aromatase (Homo sapiens)) was “inactive” each time. Also, the Potency in test [19] was 54.5 µM (active); in test [11], 61.1 µM (active).
Turning to `II`, the Potency entry in test [1], in test [3], in test [14], in test [18], in [4] and in test [16] was “inactive” in each case. The Potency entry in [19], in [11], in test [5], in test [12], in test [6] and in [13] was “inactive” each time. Besides, the Potency result in test [7], in [8] and in [9] was “inactive” each time.
On to `O=NN1CCNCC1`, for which the Potency result in test [1], in [2], in test [3], in test [4], in test [19] and in test [11] was “inactive” throughout. Besides, the Potency entry in test [5], in [12], in test [6], in test [13], in test [7] and in test [8] was “inactive” each time. Moreover, the Potency result (in [9]; with Aromatase (Homo sapiens)) was “inactive” in each case.
